Screens deposited in PubChem by National Center for Advancing Translational Sciences (NCATS).
Rows were chosen to be rich in hits. Some 12% of all compounds tested hit in one or more screens of this group.
JMJD2A Tudor inh: inhibitors of human JMJD2A Tudor domain. O75164. AlphaScreen JMJD2A-Tudor / H3K4me3 peptide binding. Potency, µM (highest dose often 114 µM), actives largely listed as inhibitors. 390,000 tested, 4.4% active. AID 504339; further: nearly all actives have a fitted effect of over 50% in size
BAZ2B inh: inhibitors of human BAZ2B bromodomain | Q9UIF8 | AlphaScreen BAZ2B-H3K14Ac peptide displacement | Potency, µM (top dose mostly 114 µM), actives largely listed as inhibitors | 360,000 tested, 4.4% active; further: nearly all actives have a fitted effect of over 60% in size
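Protein-peptide AlphaScreen: BAZ2B 50 nM, b-H3K14Ac 50 nM, 1x PBS pH 7.4 + 0.01% Tween-20. Preincubation 30 min RT; cpd 30 min RT (top 110 uM); beads 20 min RT, light-protected.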
Sfp PPTase inh: inhibitors of Bacillus subtilis Sfp phosphopantetheinyl transferase; Q9F4F7; Biochemical Sfp PPTase activity, qHTS; Potency, µM, most hits filed as inhibitors; 310,000 tested, 3.5% active; AID 1490;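 further: the enzyme is Sfp with the accession as filed and its product quenches rhodamine fluorescence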
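Fluorescence-quenching assay: 15 nM Sfp-PPTase preincubated 15 min at room temperature with compound, then 5 uM rhodamine-CoA and 12.5 uM BHQ-2-labelled YbbR peptide added. Fluorescence (ex 525/em 598 nm) read at start and after 30 min; difference gives rate.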
L3MBTL1 inh: inhibitors of human L3MBTL1; AID 485360; AlphaScreen L3MBTL1–H3K9me1 peptide binding; 230,000 tested, 0.66% active; Q9Y468; Potency, µM (top dose mostly 57.1 µM), most hits filed as inhibitors; further: nearly all actives have a fitted effect of over 60% in size
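L3MBTL1 50 nM + b-AHA-H3(1-15)K9me1 75 nM, 30 min RT; compound added, 30 min RT; streptavidin donor/Ni-chelate acceptor beads 10 ug/mL each final, 30 min RT dark; AlphaScreen read.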
G9a inh: inhibitors of human histone lysine methyltransferase G9a; G9a H3K9 monomethylation, AlphaScreen, 2 h; AID 504332; 350,000 tested, 8.8% active; Potency, µM (top dose mostly 102 µM), actives largely listed as inhibitors; further: nearly all actives have a fitted effect of over 75% in size
Target sequence (Q96KQ7 913-1193 limits assumed): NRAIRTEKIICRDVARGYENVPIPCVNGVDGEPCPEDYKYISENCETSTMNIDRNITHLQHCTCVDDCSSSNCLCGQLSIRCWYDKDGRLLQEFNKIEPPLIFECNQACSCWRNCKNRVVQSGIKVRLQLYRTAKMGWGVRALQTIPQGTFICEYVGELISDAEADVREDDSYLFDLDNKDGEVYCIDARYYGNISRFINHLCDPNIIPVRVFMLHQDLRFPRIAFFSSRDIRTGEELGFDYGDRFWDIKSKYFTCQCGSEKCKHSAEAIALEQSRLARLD
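Chemiluminescent proximity detection of H3K9 monomethylation, read after 10 min bead incubation in the dark. Reaction: 20 nM G9a, 500 nM biotin-H3K9 peptide, 20 uM SAM cofactor, 2 h, room temperature, following 15 min enzyme-compound preincubation.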
HP1b binding inh: inhibitors of HP1-beta chromodomain binding to methylated histone tails; P83916; AlphaScreen HP1-beta / biotin-H3K9me3 peptide binding; Potency, µM (top dose mostly 114 µM), usual class: inhibitors; 390,000 tested, 0.56% active; AID 540317; further: nearly all actives have a fitted effect of over 70% in size
Target sequence (P83916 whole entry, looked up): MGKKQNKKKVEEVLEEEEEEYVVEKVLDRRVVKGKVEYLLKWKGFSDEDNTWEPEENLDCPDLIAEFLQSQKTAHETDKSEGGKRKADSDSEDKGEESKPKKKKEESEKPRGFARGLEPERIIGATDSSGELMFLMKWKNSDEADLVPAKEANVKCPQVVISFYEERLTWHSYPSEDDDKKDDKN
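HP1-beta protein (50 nM final) preincubated 30 min at room temperature with biotinylated H3(1-18)K9me3 peptide (50 nM) in PBS pH 7.4, 0.01% Tween-20, then compound added for 30 min. AlphaScreen streptavidin donor/nickel chelate acceptor beads (10 ug/mL final), 30 min dark, luminescence read.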
Numbers stand for hits; i = inactive; ? = inconclusive; nt = not tested or not shown; [ ] = another dose, or the depositor's remark. The call rests on the fitted dose curve; in most records, active means well fitted curve in the direction sought with a large enough effect; inconclusive means small, poorly fitted or top-dose-only effect, or another doubt; inactive means no such curve, though single readings can be large; an effect the other way counts as inactive or inconclusive.

SMILES	JMJD2A Tudor inh	BAZ2B inh	Sfp PPTase inh	L3MBTL1 inh	G9a inh	HP1b binding inh
COc1cccc(OC)c1OCCCN1CCOCC1	2.5µM	50µM	i	i	?	?
CC(=O)C1=C(O)C(=O)N(c2ccc(O)cc2)C1c1ccc(Cl)cc1 (stereo not drawn)	i	i	i	nt	70.8µM	i
Cc1ccc2cc(CN(Cc3ccco3)S(=O)(=O)c3c(C)ccc4nsnc34)c(=O)[nH]c2c1	?	?	16µM	nt	?	i
Cc1ccc(C(=O)N2CCCC(N3CCN(c4ccccc4C)CC3)C2)c(=O)[nH]1 (stereo not drawn)	50µM	i	i	nt	i	?
CCOc1ccccc1CNC(=O)c1oc2c(c1C)-c1nn(Cc3cccc(Cl)c3)cc1CC2	?	i	nt	nt	?	i
Cc1ccc2nc(/C(C#N)=C/c3ccc(-c4cccc([N+](=O)[O-])c4)o3)[nH]c2c1	?	?	i	i	7.9µM	i
O=[N+]([O-])c1cc(C(F)(F)F)ccc1NCC1CCCO1 (stereo not drawn)	?	i	i	i	i	i
CCOC(=O)C1CCCN(C(=O)c2ccc3[nH]c4c(c3c2)CC(C)CC4)C1 (stereo not drawn)	?	50.1µM	nt	i	?	?
O=C1Nc2ccc(C(=O)O)c(O)c2C1=O	56µM	nt	nt	nt	nt	i
CCCN1CCC(=O)N([C@H](CO)CC(C)C)CC1	i	i	i	i	32µM	i
Nc1c2c(nc3ccc(Br)cc13)N(C1CCCCC1)CC2	nt	16µM	i	i	3.5µM	nt
COc1ccccc1OCC(=O)Nc1cc(S(=O)(=O)N2CCCCC2)ccc1N1CCCCC1	?	79µM	i	i	8.9µM	i
Cc1ccc(S(=O)(=O)N2CCC(C(=O)C3C(=O)CC(C)(C)CC3=O)CC2)cc1	i	i	i	nt	i	i
CC1CN(CCS(=O)(=O)c2cc(Cl)ccc2Cl)CC(C)O1 (stereo not drawn)	i	i	i	nt	i	i
Cc1nnc(N2CCN(c3ccccc3F)CC2)c2c1nnn2Cc1ccccc1Cl	i	i	nt	nt	i	i
O=C(COc1ccc(S(=O)(=O)NC2CCCCC2)cc1Cl)NCc1cccnc1	i	i	17.8µM	i	?	i
CCCC(=O)Nc1nnc(S(=O)(=O)N(C)Cc2ccco2)s1	?	?	45µM	nt	?	i
CCOc1cccc(NC(=O)C2CC(=O)N(C)C(=Nc3ccc(F)cc3)S2)c1 (stereo not drawn)	i	i	nt	nt	i	i
COc1cccc(C2CC(c3c(-c4ccccc4)c4cc(Cl)ccc4[nH]c3=O)=NN2S(C)(=O)=O)c1OC (stereo not drawn)	i	i	i	nt	39.8µM	i
Cc1ccc(C(=O)Nc2c(C(=O)NCc3ccc(Cl)cc3)sc3nc(C)cc(C)c23)cc1	i	?	nt	nt	i	i
OCCN1CCOCCN(CCO)CCOCC1	22µM	i	i	i	?	i
CSC1=C(C#N)C(=O)NC(c2ccccc2O)S1 (stereo not drawn)	i	?	?	i	i	i
CCCc1nnc(NC(=O)Cc2coc3cc(C)cc(C)c23)s1	i	i	nt	nt	i	i
Cc1ccc(N(Cc2cccs2)C(=O)c2ccccc2[N+](=O)[O-])cc1	i	i	nt	nt	i	i
Cc1cccc(NC(=O)CNC(=O)Cn2ncc(Cl)c(Cl)c2=O)c1C	44.7µM	nt	nt	31.6µM	nt	70.8µM
SMILES	JMJD2A Tudor inh	BAZ2B inh	Sfp PPTase inh	L3MBTL1 inh	G9a inh	HP1b binding inh
CCN(C(=O)COC(=O)c1ccc2[nH]c3c(c2c1)CCCC3)C1CCS(=O)(=O)C1 (stereo not drawn)	i	?	i	nt	50µM	i
O=C(NCCCN1CCc2ccccc2C1)Nc1ccc(Cl)cc1	i	i	i	i	71µM	i
CCN(CC)c1ccc(NC(=O)c2ccc(NC(=O)C3CCCO3)cc2)c(C)c1 (stereo not drawn)	i	i	i	i	8.9µM	i
CCc1ccc(NS(=O)(=O)c2cc(-c3cnc(C4CC4)o3)ccc2C)cc1	?	i	nt	nt	i	i
CC(=O)Oc1cccc(N2C(=O)C3C(C2=O)C2C=CC3C23CC3)c1 (stereo not drawn)	i	i	i	i	45µM	i
COc1ccc(C(CNC(=O)c2cccc([N+](=O)[O-])c2)N2CCOCC2)cc1 (stereo not drawn)	i	i	nt	nt	i	i
Cc1ccc(S(=O)(=O)Nc2ccccc2-c2ccccc2)cc1	i	i	i	i	i	i
O=C(Nc1ccccc1)N1CC[C@@]2(CCCN(C(=O)c3cc(C(F)(F)F)cc(C(F)(F)F)c3)C2)C1	nt	nt	i	nt	i[12.7 µM]	nt
COc1ccc(CCNc2ncnc3c2nnn3C)cc1	i	i	nt	nt	i	i
CC1CCCC(C)N1/N=C/c1ccccc1F (stereo not drawn)	3.16µM	50.1µM	50.1µM	nt	3.16µM	?
O=C(CCn1c(=O)c2ccccc2n(CC(=O)Nc2cccc(F)c2)c1=O)NCCc1ccccc1	i	i	nt	nt	i	i
CS(=O)(=O)N1CCN(C2Cc3ccccc3C2)CC1	i	i	i	nt	i	i
COc1ccc(/C=C(\C#N)C(=O)NCc2ccccc2)cc1O	i	i	i	nt	i	i
O=C(NCc1ccco1)c1c2c(nc3ccccc13)CCC2	?	50.1µM	50.1µM	?	39.8µM	?
Cc1cccc(N(CC(=O)NCc2ccccc2)S(C)(=O)=O)c1C	i	i	nt	nt	i	i
CCN(C(=O)CSc1nnc(Nc2ccccc2C)s1)C1CCS(=O)(=O)C1 (stereo not drawn)	i	i	i	i	50µM	i
O=C(CS(=O)c1ccc(C(F)(F)F)cc1[N+](=O)[O-])Oc1ccccc1 (stereo not drawn)	i[11.4 µM]	?	i	nt	50µM	i
O=S(=O)(c1cccs1)N1CN(C2CCCC2)c2nc3ccccc3nc21	i	?	i	i	?	i
COc1ccc(-n2c(-c3ccc(C)cc3)cc3c2CC(C)(C)CC3=O)c(OC)c1	18µM	14µM	nt	nt	13µM	?
CCOC(=O)Cn1c(=O)n(C2CCCCC2)c2nc(-c3ccc(Cl)cc3)nc(C(N)=O)c21	i	i	nt	nt	i	i
COc1ccc(NCC(=O)n2c(C)c(C)c3ccccc32)cc1	i	i	i	nt	10µM	i
O=C(NCCCN1CCOCC1)c1ccc2c(=O)n(Cc3ccc(Cl)cc3)c(=S)[nH]c2c1	i	i	i	nt	7.08µM	i
CC(=NCCCn1ccnc1)C1=C(O)c2ccccc2C1=O	i	45µM	i	i	i	i
Cc1cc(C)c2c(n1)nn1c(C)c(CCC(=O)NCc3ccc(Cl)cc3)c(C)nc21	i	i	nt	nt	i	i
Cc1ccc(-c2nc(N)sc2-c2ccccc2)cc1C	?	?	i	i	?	?
CCOc1ccccc1C(=O)N1CC(=O)Nc2ccc(C)cc2C1c1ccccc1 (stereo not drawn)	i	i	nt	nt	i	i
O=C(c1cc[n+]([O-])cc1)N1CCc2c([nH]c3ccccc23)C1c1ccccc1Cl (stereo not drawn)	i	?	i	i	nt	i
CN(C)c1ccc(NC(=O)CSc2nc3ccccc3c(=O)n2C2CCCCC2)cc1	7.9µM	10µM	i	?	7.9µM	?
